Measured values: PubChem BioAssay (NCI)
This is part of a sample that, as a whole, favours compounds with a hit. Of some 83,000 tested, about 20% had one in any assay.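 Plates (96-well) were seeded with cells, treated with compound at one concentration, and incubated for 48 hours before percent growth was determined.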 A number with no mark means an inactive call. The source made the active and inactive calls.

Test system: BT-549 breast
Assay: NCI-60 one-dose screen, 48 h (100 = growth as untreated, 0 = no growth, -100 = all killed)
Settings: 10 µM
Protocol: Growth inhibition of the BT-549 human tumor cell line is measured as a screen for anti-cancer activity. Cells are grown in 96 well plates and exposed to the test compound for 48 hours. Compounds are tested at a single concentration, which is 10^-5 M for most compounds. The reported endpoint is percent growth (GI% or GIPRCNT), where numbers from 0 - 100% represent growth inhibition, and numbers from -100% - 0 represent cell death. For example, a value of 40 represents 60% growth inhibition. A value of 0 means no net growth occurred over the course of the experiment. A value of -40 indicates 40% of cells at the beginning of the experiment died by the end of the experiment. A value of -100 means all cells are dead at the end of the experiment.
NCI-60 Human Tumor Cell Lines Screen was performed using the standard one-dose NCI protocol, which is described in more detail at https://dtp.cancer.gov/discovery_development/nci-60/default.htm.
Compounds with GIPRCNT values below 10 were considered active. Activity score was based on GIPRCNT using the following formula: […]
Score is 0 for GIPRCNT values of 100 or above, 50 for GIPRCNT values of 0, and 100 for GIPRCNT values of -100.

| Structure (SMILES) | growth |
| --- | --- |
| CC1(C)CCc2cc(-c3ccn(S(=O)(=O)c4ccc(Cl)cc4)n3)ccc2O1 | 88.8% |
| CC(=O)/C(=C\c1ccc(Cl)cc1)c1ccccc1 | 14.5% |
| COc1cc(Cl)cc(-c2nn(-c3cccc(NC(=O)Nc4cccc(C(F)(F)F)c4)c3)cc2-c2ccncc2)c1 | 12.9% |
| O=c1oc2cc(OS(=O)(=O)C3CC3)ccc2c2c1CCCCCC2 | 80.1% |
| O=NN(CCCl)C(=O)Nc1ccc(NC(=O)N(CCCl)N=O)cc1 | 85.2% |
| Fc1ccc2[nH]c3c(NCCCN4CCOCC4)ncnc3c2c1 | 96.4% |
| COc1cc(C(c2c[nH]c3ccccc23)N2CCCC2)ccc1OCc1ccccc1 (stereo not given) | -2.45% (active) |
| COC(=O)c1cnc2c(c1)Oc1ccc(Cl)cc1-c1cc(C)nn1-2 | 83.4% |
| O=S(=O)(O)C1(O)CCCCC1 | 112% |
| O=C(c1ccc(Cl)cc1)c1no[n+]([O-])c1C(=O)c1ccc(Cl)cc1 | 98.7% |
| FC(F)(F)c1ccc(-c2cnc(Cl)nc2NC2CCCCCC2)cc1 | 52.5% |
| CCc1cc2n(n1)-c1ncc(C(=O)OC)cc1Oc1ccccc1-2 | 111% |
| Cc1cccc2c(Nc3ccc(NS(C)(=O)=O)cc3)c3ccc([N+](=O)[O-])cc3nc12 | 29.1% |
| CCn1nc(-c2ccccn2)c2cccnc2c1=S | 104% |
| O=C(O)c1cc(C(F)(F)F)cc(C(F)(F)F)c1 | 105% |
| CN(C)c1ccc2c(c1)OC(N)=C(C#N)C2c1ccc2c(c1)CCCN2C (stereo not given) | 49.4% |
| O=C(Nc1cccc(C(F)(F)F)c1)C(Cl)Cl | 102% |
| COc1ccccc1Cn1cc2c(c1-c1ccccc1)CCc1cnoc1-2 | 46.9% |
| COc1cc(C2CC(=O)Nc3c2c(C)nn3-c2nc3ccccc3[nH]2)cc(OC)c1O (stereo not given) | 46.2% |
| CCOC(=O)C(=O)Cc1cccnn1 | 101% |

| Structure (SMILES) | growth |
| --- | --- |
| N#CN1CC[C@H](C(=O)Nc2ncc(-c3ccccc3)s2)C1 | -5.31% (active) |
| CC(C)c1ncc(CO)n1Cc1c(Cl)cccc1Cl | 104% |
| OC(CNC1CCCC1)Cn1c2ccccc2c2ccccc21 (stereo not given) | 53.8% |
| CC1=CC2OC34COC3CC(OC(=O)C(F)(F)F)C4(C)C2(C)CC1 (stereo not given) | 95.9% |
| CC(=O)Nc1ccc(Sc2ccc(NC(C)=O)cc2)cc1 | 95.5% |
| Cc1cc(C#Cc2ccccc2)ccc1-n1c(/C=C/c2cc(O)ccc2O)nc2ccccc2c1=O | -11.1% (active) |
| NC(=O)C12C(=O)NC(=O)C1(C(=O)O)C21CCCC1 (stereo not given) | 104% |
| c1ccc(COCC[P+](c2ccccc2)(c2ccccc2)c2ccccc2)cc1 | 5.25% (active) |
| O=C(Nc1cccc(Cl)c1)OCC(COC(=O)Nc1cccc(Cl)c1)(COC(=O)Nc1cccc(Cl)c1)[N+](=O)[O-] | 50.8% |
| COC(=O)C1(C(=O)OC)C2C(=O)C3C(C21)C3(C(=O)OC(C)(C)C)C(=O)OC(C)(C)C (stereo not given) | 101% |
| COc1cc(OC)cc(-c2ccc(-c3ccc(C(=N)N)cn3)o2)c1 | -3.57% (active) |
| Nc1nsc(C(=O)c2ccc(O)cc2)n1 | 102% |
| CCCc1c(C)nc2scc(-c3ccc(Cl)cc3)n2c1=O | 98.3% |
| CCCCN(CCCC)c1ccc(C(=NC(C)CCCN(CC)CC)c2ccc(N(C)C)cc2)cc1 (stereo not given) | -27.2% (active) |
| COCCNCC(O)Cn1c2ccc(Cl)cc2c2cc(Cl)ccc21 (stereo not given) | 11.2% |
| CN(C)c1ccc2c(c1)OC(N)=C(C#N)C2c1ccc2c(c1)CCO2 (stereo not given) | 16.7% |
| CCOC(=O)c1c(C(F)(F)F)n([O-])c2ccc(OC)cc2[n+]1=O | -3.39% (active) |
| CNC(=O)c1cc(Oc2ccc(NC(=O)Nc3ccc(Cl)c(C(C)(C)C)c3)c(F)c2)ccn1 | 47.2% |
| N#Cc1ccc(-n2cnc(NC(=O)[C@H]3CCN(C#N)C3)c2)cc1 | 18.5% |
| COC(=O)[C@]12CC[C@@H](C)[C@H](C)[C@@H]1C1=CC[C@@H]3[C@@]4(C)CC(=O)[C@H](O)[C@@](C)(CO)[C@@H]4C(=O)C[C@@]3(C)[C@]1(C)CC2 | -31.4% (active) |
